# Most compounds without a hit are left out; they make up all but 17% or so of the library.
# TGFb inhibitor: qHTS for Inhibitors of TGF-b. HepG2 CAGA-GFP TGF-b/SMAD3 reporter, GFP fluorescence, 18 h; TGF-beta stimulated, 500 pg/mL final. Potency, µM (titrated, usually from 46.1 µM), hits mostly inhibitors. hit rate 1.2% among 410,000. AID 588855, 2011; also: nearly all actives have a fitted effect of over 65% in size
#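 Read-out: total well GFP (ex488/em500-530) summed from mean per-cell fluorescence. Cells: HEPG2 CAGA-GFP, 1% FBS DMEM, 18 h at 37 degrees C with 500 pg/mL final TGF-beta. Unstimulated wells served as the full-inhibition control; stimulated DMSO wells = 0%.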
# HepG2 viability: qHTS for Inhibitors of TGF-b: Cytotox Counterscreen; HepG2 CAGA-GFP viability, ATP luminescence, 18 h; Potency, µM (titrated, usually from 46.1 µM), actives largely listed as cytotoxic; hit rate 0.76% among 410,000; AID 588856, 2011
#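 HepG2 CAGA-GFP cells (1000/well, DMEM with 1% FBS) received compound, then TGF-beta at 500 pg/mL final, and were incubated 18 hours at 37 degrees C. Viability was read by CellTiter-Glo luminescence. Media-only wells were set as complete cell-killing and DMSO as no toxicity.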
# TDP1 cell CPT: qHTS for Inhibitors of human tyrosyl-DNA phosphodiesterase 1 (TDP1): qHTS in cells in presence of CPT | chicken DT40 Tdp1-/-;hTDP1 cells + 20 nM CPT, ATP luminescence, 48 h | Potency, µM (doses to about 46.2 µM), hits mostly inhibitors | hit rate 12% among 420,000; also: nearly all actives have a fitted effect of over 55% in size
#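 Chicken DT40 Tdp1-/- cells complemented with human TDP1, 400 cells/well, exposed to compounds plus 20 nM camptothecin for at least 48 h at 37 C; viability read as ATP content by CellTiter-Glo luminescence.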
# HT1080 IDH1KD tx: qHTS for induction of synthetic lethality in tumor cells producing 2HG: qHTS for the HT-1080-IDH1KD cell line; hit rate 2% among 360,000; Potency, µM (series often up to 46.1 µM), actives largely listed as cytotoxic; HT-1080 IDH1 knockdown viability, ATP luminescence, 48 h
#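 Using the IDH1-knockdown HT-1080 line run in the same batch and compound series as the NT line, viability after 48 h at 37 °C was determined by CellTiter-Glo luminescence and expressed as % activity.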
# HT1080NT lethal: qHTS for induction of synthetic lethality in tumor cells producing 2HG: qHTS for the HT-1080-NT fibrosarcoma cell line; hit rate 1.6% among 360,000; HT-1080-NT fibrosarcoma viability, CellTiter-Glo ATP luminescence, 48 h; Potency, µM (highest dose often 46.1 µM), usual class: cytotoxic; AID 686970, 2013;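 also: NT is the 2HG producing partner of a matched IDH1 knockdown line; nearly all actives have a fitted effect of over 55% in size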
#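 Viability by CellTiter-Glo luminescence after 48 h compound exposure at 37C of HT-1080-NT cells (750/well, RPMI, 5% FBS). % activity scaled between DMSO wells and medium-only wells, then curve-fitted and categorized by curve class.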
# TDP1 cell noCPT: qHTS for Inhibitors of human tyrosyl-DNA phosphodiesterase 1 (TDP1): qHTS in cells in absence of CPT | hit rate 15% among 420,000 | Potency, µM (top dose mostly 46.2 µM), actives largely listed as inhibitors | DT40 Tdp1-/- hTDP1 cells, no CPT, ATP luminescence, 48 h | AID 686978, 2013; also: nearly all actives have a fitted effect of over 55% in size
#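 A cellular qHTS used chicken DT40 cells lacking endogenous Tdp1 but carrying stably transfected human TDP1. Compounds were applied without camptothecin, and cell growth kinetics were judged by ATP-dependent luminescence after ≥48 hr.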
# A number is an active result; – = inactive; ? = inconclusive; · = no result given; ! = a repeat was not active; [ ] = dose if it differs, or a comment. Calls follow the shape of the dose curve; as a rule, active = well fitted curve in the direction sought with a large enough effect; inconclusive = small, poorly fitted or top-dose-only effect, or another doubt; inactive = no such curve, though single readings can be large; an effect the other way counts as inactive or inconclusive.
SMILES,TGFb inhibitor,HepG2 viability,TDP1 cell CPT,HT1080 IDH1KD tx,HT1080NT lethal,TDP1 cell noCPT
COc1ccc([N+](=O)[O-])cc1NC(=O)CCSCCc1ccccn1,–,–,?,–,–,?
CC1=N/C(=C\c2ccc([N+](=O)[O-])cc2)C(=O)N1c1ccc(F)cc1F,–,–,?,–,?,18.4µM
N#C/C(=C\c1ccncc1)c1ccccn1,–,–,–,?,?,?
O=C(N1CCOCC1)C12OC3CC(CC(C3)O1)O2,–,–,–,–,–,–
CCN(CC)Cc1cc2[nH]c3c4ccc(Cl)cc4ncc3c2cc1OC,–,–,3.2µM,?,22µM!,5µM
CCOC(=O)c1c(-c2ccc(OC)cc2)oc2c1C(OC(C)=O)CCC2 (stereo not drawn),·,·,?,–,–,21µM
CCn1ccnc1CN(C)C(=O)c1cc(COc2ccccc2SC)on1,–,–,?,–,–,–
CCC1CCCCN1S(=O)(=O)c1ccc(NC(=O)c2snnc2C)cc1 (stereo not drawn),?,–,?,–,–,?
COc1cccc(-c2nnc(NC(=O)c3ccc(S(=O)(=O)N4CCOCC4)cc3)o2)c1,–,–,23.1µM,–,–,11.6µM
O=C(NNC(=S)Nc1cccc(Cl)c1)c1ccccc1OC(F)F,13µM,4.5µM,?,?,?,?
COc1cccc(/C=N/NC(=O)c2cnccn2)c1O,?,–,?,16µM,?,?
O=Cc1cc2ccccc2cc1O,–,–,?,·,·,–
O=C(NC1CCCCC1)C(c1cccs1)N(C(=O)C(F)(F)F)c1ccccc1 (stereo not drawn),–,–,?,–,–,–
CCOc1ccc(/C=C/C(=O)Nc2ccc3nc(N(CC)CC)cc(C)c3c2)cc1OC,?,–,5.2µM,·,·,10µM
O=C(COC(=O)c1n[nH]c(=O)c2ccccc12)NC1CCCCC1,–,–,–,–,–[9.24 µM],–
CSCCC(NS(=O)(=O)c1ccc2c(c1)oc(=O)n2C)C(=O)NCc1ccc(F)cc1 (stereo not drawn),–,–,–,·,·,–
COc1cc(C(=O)NCC(c2ccc(N(C)C)cc2)N2CCc3ccccc32)cc(OC)c1OC (stereo not drawn),–,–,7.31µM,·,·,18.4µM
O=C(Nc1nnc(S(=O)(=O)N2CCN(c3ccc(F)cc3)CC2)s1)c1ccco1,–,–,16.4µM,–,–,?
C/C=C/COC(=O)c1[nH]c2c(c1C)C(=O)CC(c1ccco1)C2 (stereo not drawn),?,–,0.291µM,0.651µM,1.03µM,0.206µM
OCCN1CCN(C2CCC(c3ccc(F)cc3)c3ccc(F)cc32)CC1 (stereo not drawn),20µM,–,?,23µM,18µM,8.2µM
CCN(CC)S(=O)(=O)c1ccc(NC(=O)c2cc(=O)[nH]c3ccccc23)cc1,–,–,?,–,–,–
CCOC(=O)/C(=C/c1c(C)n(C)c2ccc([N+](=O)[O-])cc12)C(C)=O,16µM,–,?,?,16µM,9.2µM
COc1ccc(CN2C(=O)C(CC(=O)NC3CCCCC3)CC(C(=O)N(C(C)C)C(C)C)=C2C)cc1 (stereo not drawn),–,–,?,–,–,15µM
COc1ccc(-n2nc3c(c2NC(=O)CCCl)CSC3)cc1,–,–,?,–,–,18.4µM
Cc1cc2ccccc2c[n+]1CC(=O)c1ccc(F)cc1,–,–,?,·,·,13µM
SMILES,TGFb inhibitor,HepG2 viability,TDP1 cell CPT,HT1080 IDH1KD tx,HT1080NT lethal,TDP1 cell noCPT
NC(=O)c1csc(C2OC(CO)C(O)C2O)n1 (stereo not drawn),·,·,0.046µM,–,–,0.026µM
Cc1ccc(-n2ncc3c2CC(C)(C)CC3NC(=O)CCc2cccnc2)cc1 (stereo not drawn),–,–,23µM,–,–,16µM
O=C(O)c1ccc(-n2nncc2-c2ccccc2)cc1,–,–,–,–,–,–
COc1ccc(-c2nc(CN3CCC(C(=O)NCc4ccc(C)cc4)CC3)c(C)o2)cc1OC,?,–,?,·,·,?
N#Cc1ccc(/C=C2\C=Cc3ccccc32)cc1,–,–,–,·,·,–
CC1(C)C(=O)OC(c2cccs2)C(C)(C)C1=O (stereo not drawn),–,–,–,–,–,–
COCCN1C(=O)CCC1(C)C(=O)NC(C)(C)C (stereo not drawn),–,–,–,–,?,–
O=C(c1ccc2c(c1)OCO2)C1CCCN(C(=O)C2CCOCC2)C1 (stereo not drawn),–,–,–,–,–,–
C[C@@H]1CCC(=O)N(CC[C@H](N=[N+]=[N-])c2ccccc2)CC1,–,–,–,–,–,?
CCc1nn(C)c(N)c1C,–,–,–,–,–,–
O=C(OCc1ccccc1)N1CCC2CC1c1cc(N3CCNCC3)ccc12 (stereo not drawn),–,–,?,–,–,16µM
